The list is not random: actives were taken first. Their share in the collection is about 10%.
BAZ2B block: blocks human BAZ2B; Q9UIF8; AlphaScreen BAZ2B-H3K14Ac peptide displacement; Potency, µM (top dose mostly 114 µM), for inactives: top-dose activity change, negative = inhibition, usual class: inhibitors; 360,000 compounds, 4.4% hits; AID 504333; further: on the % scale 0 is the no-effect control and ±100 the full control effect; nearly all actives have a fitted effect of over 60% in size
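Protein-peptide AlphaScreen: BAZ2B 50 nM, b-H3K14Ac 50 nM, 1x PBS pH 7.4 + 0.01% Tween-20. Preincubation 30 min RT; cpd 30 min RT (top 110 uM); beads 20 min RT, light-protected.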
L3MBTL1 block: inhibitors of human L3MBTL1 | Q9Y468 | AlphaScreen L3MBTL1–H3K9me1 peptide binding | Potency, µM (top dose mostly 57.1 µM), without a hit: top-dose activity, negative = inhibition, most hits filed as inhibitors | 230,000 compounds, 0.66% hits | AID 485360; further: on the % scale 0 is the no-effect control and ±100 the full control effect; nearly all actives have a fitted effect of over 60% in size
Target sequence (Q9Y468 whole entry, looked up): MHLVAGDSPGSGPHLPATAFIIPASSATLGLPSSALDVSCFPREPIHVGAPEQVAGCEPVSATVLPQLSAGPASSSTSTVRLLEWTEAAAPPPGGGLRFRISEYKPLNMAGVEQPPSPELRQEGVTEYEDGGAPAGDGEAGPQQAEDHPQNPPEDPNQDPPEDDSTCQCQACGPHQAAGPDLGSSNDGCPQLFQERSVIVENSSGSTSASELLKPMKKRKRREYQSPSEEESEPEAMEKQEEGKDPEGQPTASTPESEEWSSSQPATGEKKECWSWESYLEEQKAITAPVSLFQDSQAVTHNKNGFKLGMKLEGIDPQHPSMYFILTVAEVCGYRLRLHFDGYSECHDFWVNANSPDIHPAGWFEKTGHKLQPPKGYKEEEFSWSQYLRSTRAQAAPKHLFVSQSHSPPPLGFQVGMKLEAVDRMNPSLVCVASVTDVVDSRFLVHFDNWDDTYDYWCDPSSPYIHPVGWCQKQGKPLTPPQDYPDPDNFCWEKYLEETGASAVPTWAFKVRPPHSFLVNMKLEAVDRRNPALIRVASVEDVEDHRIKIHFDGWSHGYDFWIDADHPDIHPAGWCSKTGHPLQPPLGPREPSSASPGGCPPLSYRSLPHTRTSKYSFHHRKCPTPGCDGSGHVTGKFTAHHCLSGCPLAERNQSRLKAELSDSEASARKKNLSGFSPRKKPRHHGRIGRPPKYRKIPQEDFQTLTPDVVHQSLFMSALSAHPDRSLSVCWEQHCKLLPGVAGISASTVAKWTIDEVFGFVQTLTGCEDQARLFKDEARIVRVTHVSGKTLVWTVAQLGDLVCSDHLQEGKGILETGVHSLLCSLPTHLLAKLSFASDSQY
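AlphaScreen proximity signal between nickel-chelate acceptor and streptavidin donor beads (final 10 ug/mL) reports binding of 50 nM L3MBTL1 to 75 nM biotin-H3 K9me1 peptide; complex incubated with compounds 30 min at room temperature; cefsulodin titration as control.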
HP1b chromo inh: HP1-beta chromodomain-methylated histone interaction inhibition | P83916 | 390,000 compounds, 0.56% hits | Potency, µM (doses to about 114 µM), for inactives: at the highest dose activity change, negative = inhibition, most hits filed as inhibitors | AlphaScreen HP1-beta / biotin-H3K9me3 peptide binding | AID 540317; further: nearly all actives have a fitted effect of over 70% in size
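Compound inhibition of the preformed complex between 50 nM HP1-beta and 50 nM biotinylated H3K9me3 peptide was read by AlphaScreen. Buffer was PBS pH 7.4 with 0.01% Tween-20. Incubations ran 30 min at room temperature, with 10 ug/mL donor/acceptor beads.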
G9a block: blocks human histone lysine methyltransferase G9a. Q96KQ7. G9a H3K9 monomethylation, AlphaScreen, 2 h. Potency, µM (series often up to 102 µM), without a hit: top-dose activity, negative = inhibition, most hits filed as inhibitors. 350,000 compounds, 8.8% hits. AID 504332; further: on the % scale 0 is the no-effect control and ±100 the full control effect; nearly all actives have a fitted effect of over 75% in size
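AlphaScreen detection with an anti-monomethyl H3K9 antibody quantified product after a 2 h room-temperature reaction containing 500 nM biotinylated H3K9 peptide, 20 µM SAM and 20 nM enzyme, which had been preincubated 15 min with compound.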
JMJD2A Tudor: inhibitors of human JMJD2A Tudor domain | AlphaScreen JMJD2A-Tudor / H3K4me3 peptide binding | O75164 | Potency, µM (highest dose often 114 µM), inactives show at the top dose activity change, negative = inhibition, most hits filed as inhibitors | 390,000 compounds, 4.4% hits; further: on the % scale 0 is the no-effect control and ±100 the full control effect; nearly all actives have a fitted effect of over 50% in size
GLS inh: glutaminase GLS (human) inhibition | GLS enzymatic activity, qHTS titration | O94925 | Potency, µM (titrated, usually from 45.5 µM), without a hit: at the top dose activity change, negative = inhibition, usual class: inhibitors | 410,000 compounds, 0.21% hits; further: on the % scale 0 is the no-effect control and ±100 the full control effect
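hKGA in 45 mM KH2PO4 pH 8.2, 0.02% Tween-20 with pin-transferred compounds; 1 mM L-glutamine (stock) plus glutamate oxidase/HRP/Amplex Red coupling added. Fluorescence read initially and after 30 min at RT.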
The depositor's hits bear a star; ? = inconclusive; . = no result shown; ! = a repeat was not active; [ ] = remark or other dose. The call rests on the fitted dose curve; in most records, active means well fitted curve in the direction sought with a large enough effect; inconclusive means small, poorly fitted or top-dose-only effect, or another doubt; inactive means no such curve, though single readings can be large; an effect the other way counts as inactive or inconclusive. Potency means the concentration at half of the fitted maximal effect.

SMILES	BAZ2B block	L3MBTL1 block	HP1b chromo inh	G9a block	JMJD2A Tudor	GLS inh
O=C1CSC(=Nc2ccccc2)N1Cc1ccccc1	.	.	79.5%	82.5%	41.4%	-1.3%
COc1ccc(-n2nc(C(=O)O)c3csc(N)c3c2=O)cc1	.	.	.	.	79.4µM*	.
COc1cc(C(=O)Nc2nc(N)n(-c3ccccc3)n2)cc(OC)c1OC	50.1µM*	.	-9.5%	-1.6%[12.7 µM]	-3.8%[11.4 µM]	0.0%
CCOC(=O)c1c(/C=N/Nc2ccccc2)c2sc(C)cc2n1C	?	-9.4%	.	?	.	.
Cc1ccc(Cn2c(CNS(=O)(=O)c3ccc(Cl)s3)nc3cccnc32)cc1	-2.0%	.	26.4%[57 µM]	30.6%[59 µM]	-2.9%	-12.2%
O=C(CCCn1c(=O)c2ccccc2n(Cc2ccc(F)cc2Cl)c1=O)NCCc1ccc(Cl)cc1	11.0%	.	47.5%	-3.6%[59 µM]	-0.3%	-1.5%
O=C(Nc1nc(N2C(=O)c3ccccc3C2=O)n(-c2ccccc2)n1)c1ccccc1	?	38.3%	32.1%	-11.8%	?	18.1%
O=C(CCCCC(=O)NNC(=O)COc1ccccc1)NNC(=O)COc1ccccc1	-19.1%	.	21.3%	35.5µM*	-5.3%	-1.0%
COc1ccccc1C(=O)Nc1nc(N)n(-c2ccccc2)n1	?	-4.8%	33.1%	-10.0%[59 µM]	4.4%	0.8%
Cc1nc2ccc(-c3nc4ccc(N)cc4[nH]3)cc2[nH]1	-24.7%	0.8%	15.7%	?	-30.2%	8.91µM*
Cc1cc(C)c(OCCNCc2ccccc2)c(C)c1	50.1µM*	-4.0%	-24.4%	7.08µM*	1.12µM*	2.6%
CC[C@H](C)C(=O)O[C@H]1C[C@@H](C)C=C2C=C[C@H](C)[C@H](CC[C@@H]3C[C@@H](O)CC(=O)O3)[C@H]21	-21.8%	-13.3%	11.3%	15.8µM*!	-15.8%	2.6%
O=C(C1CCCN(c2nnc(-n3cccc3)s2)C1)N1CCN(c2ccccc2)CC1 (stereo not given)	?	.	-3.0%	50.1µM*	?	-27.2%
O=C(O)CC(Cn1[nH]nnc1=S)c1ccccc1 (stereo not given)	?	.	12.6%	8.91µM*	50.1µM*	-0.5%
Cc1c(/C(O)=C2\C(=O)C(=O)N(CCCN(C)C)C2c2ccccc2)cnn1-c1ccccc1 (stereo not given)	-20.7%	8.4%	32.9%	-3.7%[59 µM]	-21.7%	0.0%
COc1ccc(S(=O)(=O)N(CC(=O)N2CCN(c3ccccc3OC)CC2)c2ccccc2)cc1	-34.6%	-19.5%	5.9%	?	-26.9%	5.8%
O=C(Nc1ccc(NC(=O)c2cccs2)cc1)c1cccs1	25.4%	.	19.4%	-3.3%[59 µM]	0.7%	-11.4%
Cc1ccc(NC(=O)N2CCN(Cc3ccc4c(c3)OCO4)CC2)cc1	4.5%	.	1.3%	22.7%[12.7 µM]	-10.1%	0.5%
CCN(CC)S(=O)(=O)c1ccc(Cl)c(C(=O)NCc2ccccc2Cl)c1	-5.2%	0.6%	62.3%	11.0%[59 µM]	2.2%	-4.6%
CCOC(=O)c1c(C)[nH]c(C)c1S(=O)(=O)N1CCCC(C(=O)NCc2ccc(N(C)C)cc2)C1 (stereo not given)	?	.	?	?	?	4.1%
O=C(Nc1ccc(Cl)cc1)Nc1ccc2c(c1)N1CCN=C1S2	-5.5%	-1.7%	21.1%	31.6µM*	-11.8%[57.1 µM]	14.2%
COC(=O)Cc1c[nH]c2cccc(OCC(O)CN(Cc3ccc([N+](=O)[O-])cc3)C(C)(C)C)c12 (stereo not given)	70.8µM*	-11.5%	?	.	?	12.6%
CC1=C(C(=O)Nc2ccc(C)cc2C)C(c2ccc(Cl)cc2)n2nc(C(=O)OC(C)C)nc2N1 (stereo not given)	-13.9%	1.6%	9.6%	44.7µM*	-6.8%	4.6%
CCn1c(SCc2ccccc2)nnc1-c1nonc1NC(C)=O	1.2%	.	36.2%	9.9%[59 µM]	-17.9%	-4.3%
COC(=O)c1sccc1S(=O)(=O)N(CC(=O)NCc1ccc(F)cc1)c1ccc(Cl)cc1	-3.8%	.	-11.5%	23.8%[59 µM]	-22.7%	7.1%
SMILES	BAZ2B block	L3MBTL1 block	HP1b chromo inh	G9a block	JMJD2A Tudor	GLS inh
Cc1ccc(/C=C/C(=O)c2ccccc2O)cc1	?	12.2%	?	.	-26.9%	2.9%
Cc1nc(C)c(-c2csc(NCc3ccco3)n2)s1	50.1µM*	.	-18.4%	?	?	-5.2%
CCCOC(=O)CSc1nnc(-c2ccccc2)o1	25.0%	.	52.2%	-2.9%[59 µM]	23.4%	-13.5%
CCn1c(SCC(=O)N/N=C/C=C/c2ccco2)nc2ccccc21	44.7µM*	35.5µM*	-9.1%	6.31µM*	?	1.3%
Cc1ccc(Nc2nc(-c3sc(NC(=O)c4cccc(Cl)c4)nc3C)cs2)cc1	?	-9.5%	.	25.1µM*	.	.
O=C1NC(=S)N/C1=C\c1ccc(N2CCOCC2)cc1	-8.6%	25.3%	0.1%	?	20µM*	-16.2%
COc1ccc(C(NC(=O)/C=C\c2ccco2)c2ccc(OC)c(OC)c2)cc1 (stereo not given)	-33.3%	-25.1%	-40.4%	25.1µM*	50.1µM*	-11.3%
COc1cc(NC(=O)c2cc3ccccc3cc2O)c(OC)cc1Cl	-25.6%	.	56.5%	21.3%[12.7 µM]	2.7%	-3.1%
CCN=c1scc(C)n1/N=C/c1ccc(O)c(O)c1O	22.4µM*	31.6µM*	?	5.01µM*	44.7µM*	-16.7%
Cc1ccccc1Nc1cc(C(=O)NC2CCC(C)CC2)c2ccccc2n1 (stereo not given)	.	.	39.0%	7.5%[59 µM]	-11.0%	0.8%
CCOC(=O)N1CCC(NC(=O)c2c(C)nn(-c3cccc(C)c3)c2-n2cccc2)CC1	-1.4%	.	26.9%	-0.5%[59 µM]	-1.6%	1.5%
Cc1nnc(NCc2ccco2)s1	-5.8%	6.6%	22.7%	18.4%	-3.8%	-3.9%
NC(N)=Nc1nc(CSCC/C(N)=N/S(N)(=O)=O)cs1	2.4%	-1.2%	19.4%	-4.4%[59 µM]	22.4µM*	1.6%
Cc1ccc(S(=O)(=O)Nc2cccc3ccc[n+](C)c23)cc1	.	.	.	.	50.1µM*	.
CCC(=O)N1c2ccc(S(=O)(=O)CCC(=O)NCc3ccccc3OC)cc2CC1C (stereo not given)	.	.	8.9%	?	-15.3%	10.5%
Cc1nc2cc(-c3ccccc3)nn2c(C)c1CCC(=O)NCc1cccc(Cl)c1	-8.0%	.	24.3%	10.6%[59 µM]	-20.9%	0.2%
COc1cc(OC)cc(C2=Nn3c(nnc3-c3ccccc3OC)SC2)c1	.	.	.	.	-33.8%	.
CC(C)c1ccc(CNCCSc2nnnn2-c2ccccc2)cc1	8.7%	.	46.1%	-5.4%[59 µM]	-9.4%	8.2%
O=C(OCC#CCSc1nnc(-c2ccc(Cl)cc2)o1)c1ccc(F)cc1	.	.	.	.	17.7%	.
Cc1[nH]n(-c2ccccc2)c(=S)c1C=Nc1cccc([N+](=O)[O-])c1	22.4µM*	1.2%	-72.1%	.	2.51µM*	44.6%
COc1cc(C2NC(=O)C(C#N)=C(S)N2c2ccc(C)cc2)ccc1OC(C)C (stereo not given)	-34.8%	.	24.1%	?	-15.7%	27.7%
COc1ccc(N2CC(C)Cn3c2nc2c3c(=O)n(Cc3ccccc3)c(=O)n2C)c(OC)c1 (stereo not given)	?	.	-25.1%	6.31µM*	?	-6.1%
CN1CCN(C(=O)NC2CCCCC2)CC1	50.1µM*	-27.0%	?	8.91µM*	8.91µM*	6.1%
CNC(C)C#Cc1ccc2oc3cccc(OC)c3c(=O)c2c1 (stereo not given)	-23.2%	-2.3%	27.2%	44.7µM*	-15.5%	11.5%

Assay outcomes: PubChem BioAssay, National Center for Advancing Translational Sciences (NCATS)
